Screening data from PubChem BioAssay.
TSG101-PTAP inh: TSG101-PTAP interaction inhibition, HIV-1 budding; Q99816; Fluorescence polarization, FITC-PTAP peptide/Tsg101, 20 min; Potency, µM (highest dose often 115 µM), actives largely listed as inhibitors; AID 1347069; 44,000 tested, under 10 active; further: potency means the concentration at half of the fitted maximal effect; 0% is about no effect
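Fluorescence polarization: Tsg101 binding domain (10 uM final) in 10 mM HEPES pH 7.5, 0.15 M NaCl, 0.01% Tween 20, 3 mM EDTA, 0.1 mM TCEP; compounds pinned; FITC-PTAP peptide 50 nM final; 20 min, r.t.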
GALK inh: inhibitors of human galactokinase (GALK); P51570; recombinant GALK, Kinase-Glo ATP luminescence, 1 h; Potency, µM (titrated, usually from 57.5 µM), for inactives: at the highest dose activity, negative = inhibition, most hits filed as inhibitors; 44,000 tested, under 10 active; AID 1347072;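 further: plate controls were full GALK reaction for no effect and reaction lacking GALK for full effect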
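Reactions with and without enzyme served as controls. GALK at 5 nM phosphorylates 100 uM galactose using 35 uM ATP (HEPES pH 8.0, Mg2+) for 1 h at RT, with luminescence read 10 min after adding Kinase-Glo Plus.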
NTMT1 inh: inhibitors of human N-terminal methyltransferase NTMT1; Q9BV86; NTMT1 MTase-Glo SAH luminescence, purified enzyme; Potency, µM (top dose mostly 114 µM), for the others: at the highest dose activity change, negative = inhibition, actives largely listed as inhibitors; hit rate 2.5% among 59,000; AID 1645870;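 further: potency means the concentration at half of the fitted maximal effect; plate controls were DMSO vehicle for no effect and no enzyme for full effect; nearly all actives have a fitted effect of over 65% in size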
B2AR arrestin ag: ADRB2 beta-arrestin recruitment | AID 1347077 | P07550 | HTLA Tango cells, beta-arrestin recruitment, luciferase luminescence, 18 h | Potency, µM (titrated, usually from 46.1 µM), most hits filed as activators | 44,000 tested, under 10 active;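 further: potency means the concentration at half of the fitted maximal effect; 0% = DMSO and full agonism = EC100 isoproterenol or metaproterenol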
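Luminescence read-out: arrestin recruitment to recombinant beta2-AR releases tTA, inducing luciferase. Cells exposed 18 hr at 37 degrees C to up to 46 microM compound; %Activity from corrected signal, concentration-response curves classified by r2, magnitude and efficacy.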
GPR32 ag: activates human resolvin D1 receptor GPR32. AID 1346428. CHO-K1 GPR32 beta-arrestin PathHunter luminescence, 90 min; zero percent set by DMSO-only wells. activation, % at 76.9 µM. hit rate 2.5% among 48,000;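 active means activation of at least 60% and not above a set upper limit, about 1 call in 100 departs from these limits; inconclusive means activation of 40% to 60%, or above that upper limit; inactive means activation under 40%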; further: 0% is about no effect
Target sequence (O75388 whole entry, looked up): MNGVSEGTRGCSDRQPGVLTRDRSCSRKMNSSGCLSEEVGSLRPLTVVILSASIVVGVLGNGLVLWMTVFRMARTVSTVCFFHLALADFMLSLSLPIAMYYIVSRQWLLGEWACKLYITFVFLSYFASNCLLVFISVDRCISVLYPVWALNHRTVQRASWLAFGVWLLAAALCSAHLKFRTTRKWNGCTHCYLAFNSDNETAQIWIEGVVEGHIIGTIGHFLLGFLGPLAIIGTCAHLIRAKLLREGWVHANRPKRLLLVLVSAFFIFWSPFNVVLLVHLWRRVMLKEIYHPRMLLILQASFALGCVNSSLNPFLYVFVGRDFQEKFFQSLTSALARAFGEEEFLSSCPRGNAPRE
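Readings come from a cell-based beta-arrestin complementation format: CHO-K1 GPR32 stable cells (2,500/well) treated 90 min with compounds, then beta-Gal substrate added for 1 h before chemiluminescence imaging.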
GALC G270D act: enhancers of human galactocerebrosidase G270D mutant activity in cells; 145M-Twi-hGALC-G270D cells (Twitcher mouse brain line with human GALC G270D), HMU-beta-Gal fluorescence, 48 h; hit rate 0.1% among 45,000; Potency, µM (highest dose often 57.5 µM), most hits filed as activators; P54803; further: potency means the concentration at half of the fitted maximal effect; 0% is about no effect; nearly all actives have a fitted effect of over 65% in size
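Brain-derived Twitcher mouse 145M-Twi cells stably expressing human GALC-G270D or wild-type GALC, treated live, then residual GALC activity read by fluorescence of HMU-b-Gal substrate (0.1 mM final) in citrate-phosphate buffer pH 5.2 with sodium taurocholate. Signal increase indicates enhancement.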
The depositor's hits bear a star; i = inactive; u = inconclusive; x = no result shown; ! = a repeat was not active; [ ] = another dose, or the depositor's remark. Compounds with a hit are over-represented: about 3.6% of the library has one in this group of screens. Unless noted, the call rests on the fitted dose curve; in most records, active means well fitted curve in the direction sought with a large enough effect; inconclusive means small, poorly fitted or top-dose-only effect, or another doubt; inactive means no such curve, though single readings can be large; an effect the other way counts as inactive or inconclusive.

SMILES	TSG101-PTAP inh	GALK inh	NTMT1 inh	B2AR arrestin ag	GPR32 ag	GALC G270D act
Cc1oc(-c2ccccc2)nc1CCC(=O)c1ccc(CC2SC(=O)NC2=O)cc1 (stereo not drawn)	x	x	35%[57.5 µM]	x	74*	i
O=C(Nc1ccc2nc(SCC(=O)N3CCCC3)sc2c1)c1cccc(F)c1	i	3%	89µM*	i	-6	i
CCCN(CCC)CCNC(=O)Cn1cc2c(n1)-c1c(oc(C(=O)N3CCCC3)c1C)CC2	i	1%	-3%	22µM*	-14	i
O=C1Cc2cc(S(=O)(=O)N3CCN(c4ccc(F)cc4)CC3)ccc2N1	x	x	-5%[228 µM]	x	x	x
CC(=O)Nc1ccc(C(=O)NC(C)(C)C)cc1	x	x	5%	x	x	x
O=C1CC(c2nc(-c3ccccc3)no2)CN1c1ccccc1 (stereo not drawn)	i	1%	3%	i	65*	i
Cc1cn2c(n1)Cc1ccc(Cl)cc1C(c1ccc(N)cc1)=N2	x	x	-14%[57.5 µM]	x	x	x
O=C(/C=C/c1ccc(O)cc1)OC[C@H]1O[C@@H](OC(=O)/C=C/c2ccccc2)[C@H](O)[C@@H](O)[C@@H]1O	x	x	-10%[29.8 µM]	x	x	x
CCn1c(=O)c(-c2ccc(-c3cncc(C)n3)cc2Cl)cc2cnc(NCCC3CCN(C)CC3)nc21	x	x	-11%[12.6 µM]	x	x	x
Cc1nn(-c2ccc(F)cc2)c(-n2cccc2)c1C(=O)NCCCN1CCN(c2ccccc2F)CC1	i	2%	8%	i	110*	i
CC(C)C[C@H](CC(=O)NO)C(=O)N[C@H](C(=O)N[C@@H](C)C(=O)NCCN)C(C)(C)C	x	x	7%[12.6 µM]	x	x	x
COc1cccc(-c2cc(C(=O)NCc3ccccc3)no2)c1	i	4%	x	i	34	x
CNc1nc(-c2ccc3c(N)n[nH]c3c2)cc(N2C[C@@H](C(=O)NC3CCCCC3)CC[C@H]2C)n1	x	x	2%	x	x	x
CC(NC(=O)CCCn1c(=O)c2cccn2c2cccnc21)c1ccccc1 (stereo not drawn)	i	0%	89µM*	i	-11	i
Clc1ccc(C(c2ccc(Cl)cc2)n2cc[n+](CC(OCc3ccc(Cl)cc3Cl)c3ccc(Cl)cc3Cl)c2)cc1 (stereo not drawn)	x	x	30µM*	x	-3	x
CCCn1ccc2c(OCC(=O)Nc3ccc(OC)c(OC)c3)cccc2c1=O	i	-2%	14%	i	86*	i
Cc1c(-c2ccc3c(c2)OCO3)oc2ccc(C(O)C(C)O)cc12 (stereo not drawn)	x	x	2%[29.8 µM]	x	x	x
C[C@@H]1O[C@@H](OC[C@H]2O[C@@H](Oc3c(-c4ccc(O)c(O)c4)oc4cc(O)cc(O)c4c3=O)[C@H](O)[C@@H](O)[C@@H]2O)[C@H](O)[C@H](O)[C@H]1O	x	x	-11%[57.5 µM]	x	-34	i
NC(=O)c1cccc2cn(-c3ccc(C4CCCNC4)cc3)nc12 (stereo not drawn)	x	x	-1%[57.5 µM]	x	x	x
CC(=O)c1cccc(NS(=O)(=O)c2ccc3[nH]c4c(c3c2)CCCCC4)c1	i	1%	-11%	i	32	i
Cc1nc2sc(C(N)=O)c(N)c2c(-c2ccc(Br)cc2)c1C(=O)Nc1ccc(Cl)cc1	i	3%	-20%	i	88*	i
COC(=O)C1=C(c2ccccc2)c2ccccc2S(=O)(=O)N1CC(=O)Nc1cccc(C(C)=O)c1	i	-1%	79µM*	i	-2	i
Cc1ccc(CN2CCc3nc(Nc4ccc5c(c4)OCCO5)ncc3C2)cc1	i	2%	3%	i	29	i
Cc1ccc(C(=O)c2sc(Nc3ccc(F)cc3)c(C#N)c2N)cc1	i	8%	-4%	i	86*	i
CC(=CC(=O)Nc1ccccc1C(=O)O)c1ccc2ccccc2c1	x	x	34µM*	x	x	x
COc1cc(-c2nc3cnccn3c2Nc2ccc(C(C)C)cc2)ccc1O	i	0%	0%	i	29	i
